Screening results from PubChem.
The entries come from a sample that favours hits as a whole.
CHX counter: affects cycloheximide protein synthesis inhibition readout, counter-screen; max response, %; cell reporter, cycloheximide protein synthesis inhibition counterscreen; AID 2314; actives 12% (n = 300,000); in the data active = max response mostly above about 13%, no sharp cut-off; inactive = mostly below about 14%; also: read at 38.3 µM for the half of the compounds with a filed dose; 0% is about no effect
LmPK inhibitor: LmPK (Leishmania mexicana) enzyme inhibition; purified LmPK, Kinase-Glo ATP luminescence, 1 h; actives 0.37% (n = 290,000); Q27686; Potency, µM (doses to about 57.5 µM), for the others: at the highest dose activity change, negative = inhibition, hits mostly inhibitors; also: potency is read from the fitted curve at half-maximal effect; % is scaled to controls: 0 for no effect and ±100 for the full control effect
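In 50 mM imidazole pH 7.2 with 7 mM MgCl2, LmPK (0.1 nM) turned over PEP (0.5 mM) and ADP (0.1 mM) for 1 h at room temperature. Luciferase read-out of ATP.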
Shiga inhibitor: blocks Shiga toxin action in Vero cells | inhibition, % at 38.7 µM | actives 9.2% (n = 290,000) | AID 2315 | Vero cells, Shiga toxin protein synthesis inhibition reporter; in the data active = inhibition mostly above about 28%, no sharp cut-off; inactive = mostly below about 43%; also: 0% is about no effect
FBPA Giardia inh: inhibitors of Giardia lamblia fructose-1,6-bisphosphate aldolase; actives 0.71% (n = 290,000); A8B2U2; Potency, µM (series often up to 59.6 µM), for the others: at the top dose activity, negative = inhibition, usual class: inhibitors; purified Giardia FBPA; AID 2451; also: potency is read from the fitted curve at half-maximal effect; % is scaled to controls: 0 for no effect and ±100 for the full control effect; nearly all actives have a fitted effect of over 55% in size
Target sequence (A8B2U2 whole entry, looked up): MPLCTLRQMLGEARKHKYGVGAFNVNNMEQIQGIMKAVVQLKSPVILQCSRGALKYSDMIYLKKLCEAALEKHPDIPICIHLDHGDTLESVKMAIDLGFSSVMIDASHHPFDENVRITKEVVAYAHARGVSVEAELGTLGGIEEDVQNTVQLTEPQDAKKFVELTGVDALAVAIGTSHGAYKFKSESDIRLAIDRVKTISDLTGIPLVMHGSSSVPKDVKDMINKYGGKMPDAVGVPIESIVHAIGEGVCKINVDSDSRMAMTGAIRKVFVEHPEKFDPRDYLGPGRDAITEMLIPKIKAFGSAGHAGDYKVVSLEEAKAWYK
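Giardia FBPA (40 nM reagent) was preincubated 10 min at RT with compound (up to 57.5 uM final), then substrate plus GAPDH/TPI/NAD/arsenate coupling system with diaphorase/resazurin was added; resorufin fluorescence (525/598 nm) was read after 20 min.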
Tb PYK inh: T. brucei pyruvate kinase inhibition | AID 624173 | actives 0.12% (n = 410,000) | Potency, µM (top dose mostly 76.8 µM), inactives show top-dose activity, negative = inhibition, hits mostly inhibitors | Q57TT1 | TbPYK enzyme, Kinase-Glo Plus ATP luminescence, 45 min; also: potency is read from the fitted curve at half-maximal effect; % is scaled to controls: 0 for no effect and ±100 for the full control effect; nearly all actives have a fitted effect of over 50% in size
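In this concentration-response screen, enzyme-free wells defined baseline while DMSO plates tracked drift. Each reaction combined TbPYK, substrate, compound and 130 uM ADP for 45 min at room temperature. Kinase-Glo Plus luminescence gave the signal.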
Sm TGR inh: S. mansoni TGR enzyme inhibition; Potency, µM (highest dose often 114 µM), without a hit: top-dose activity change, negative = inhibition, most hits filed as inhibitors; actives 3% (n = 360,000); purified TGR, DTNB reduction, TNB absorbance 405 nm; Q962Y6; also: potency is read from the fitted curve at half-maximal effect; % is scaled to controls: 0 for no effect and ±100 for the full control effect; nearly all actives have a fitted effect of over 60% in size
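Kinetic colorimetric format: TGR-catalysed, NADPH-driven DTNB reduction monitored via TNB absorbance. Enzyme dispensed at 20 nM; compound exposure 15 min at room temperature before reaction start.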
* = called active by the depositor. Unless noted, calls follow the shape of the dose curve; as a rule, active = well fitted curve in the direction sought with a large enough effect; inconclusive = small, poorly fitted or top-dose-only effect, or another doubt; inactive = no such curve, though single readings can be large; an effect the other way counts as inactive or inconclusive.

Results for Cc1cc(C)nc(NC(=O)c2c(-c3ccccc3Cl)noc2C)c1 ?
CHX counter: -2.8; LmPK inhibitor: 0.3%; Shiga inhibitor: 1.4; FBPA Giardia inh: 1.7%; Tb PYK inh: -0.7%; Sm TGR inh: -10.8%

Results for Cc1cc(C(=O)Nc2ccc3c(c2)OCCO3)c2ccccc2n1 ?
CHX counter: 21.7*; LmPK inhibitor: 0.1%; Shiga inhibitor: 79.9*; FBPA Giardia inh: 1.4%; Tb PYK inh: 1.6%; Sm TGR inh: -0.5%

How did COC(=O)c1sc(-c2ccc(Cl)cc2)cc1N do in these assays?
CHX counter: 65.8*; LmPK inhibitor: 1.8%; Shiga inhibitor: 80.5*; FBPA Giardia inh: -4.4%; Tb PYK inh: 3.9%; Sm TGR inh: 1.3%

What do the screens show for `CCOC(=O)N/N=C/c1cccc(Cl)c1Cl`?
CHX counter: 40.3*; LmPK inhibitor: 1.1%; Shiga inhibitor: 78.5*; FBPA Giardia inh: -15.4%; Tb PYK inh: 0.1%; Sm TGR inh: -5.4%

Results for N#Cc1c2n(c(=S)n(-c3ccc(OC(F)F)cc3)c1=O)CCCCC2 ?
CHX counter: -4.7; LmPK inhibitor: 8.4%; Shiga inhibitor: 20.3; FBPA Giardia inh: -5.7%; Tb PYK inh: -11.8%; Sm TGR inh: -10.6%

What do the screens show for `O=C(Nc1nncs1)c1cc2c(s1)CCC2`?
CHX counter: 20.9*; LmPK inhibitor: -22.6%; Shiga inhibitor: 30.0*; FBPA Giardia inh: 2.1%; Tb PYK inh: -11.2%; Sm TGR inh: -12.3%

How did Cc1ccc(NC(=O)CSc2nnc(CSc3nc(C)cc(C)n3)n2Cc2ccco2)c(C)c1 do in these assays?
CHX counter: -1.3; LmPK inhibitor: 0.9%; Shiga inhibitor: -9.7; FBPA Giardia inh: 15.3%; Tb PYK inh: -9.6%; Sm TGR inh: 50.1µM*

How did Cc1cccc(-c2ncc(S(=O)(=O)C(C)(C)C)c(N)n2)c1 do in these assays?
CHX counter: 11.3*; LmPK inhibitor: 1.3%; Shiga inhibitor: 29.7; FBPA Giardia inh: 9.9%; Tb PYK inh: -3.2%; Sm TGR inh: 0.0%

Results for Cc1ccc(C(=O)Nc2sc3c(c2C(=O)O)CCC(C)C3)o1 (stereo not drawn) ?
Tb PYK inh: -4.9%
